Laboratory results from PubChem BioAssay (Tox21).
Results filed as inconclusive are left out. Where a call stands in place of a potency, no number is given. Calls of active or inactive are those of the source. The call rests on the fitted dose curve; in most records, active means well fitted activation curve with a large enough effect; inconclusive means small, poorly fitted or top-dose-only effect; inactive means flat fitted curve, though single readings scatter. Positions of bridges follow the written chain, without caps; N, C: chain ends. Non-standard residues stand in square brackets, D forms with d. Residues, ends and D or L forms follow the SMILES beside them. *: point of attachment. X2 = CC[C@H](C)CCCCC(=O)*; Dab = NCC[C@H](N)C(=O)O

Assay: qHTS assay to identify small molecule phospholipidosis (PLD) inducers (AID 1259344)
Conditions: HepG2 phospholipidosis, LipidTOX Red imaging, 24 h; series mostly up to 38.3 µM
In short: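 Quantitative HTS in HepG2: compound plus LipidTOX Red dye for 24 h, paraformaldehyde fixation with Hoechst 33342, widefield high-content imaging; amiodarone as positive and DMSO as negative control.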

With `CCCCC(F)(F)[C@@]1(O)CC[C@H]2[C@@H](CC(=O)[C@@H]2CCCCCCC(=O)O)O1` as the compound, how does the Potency read?
The Potency was “inactive”.

With `C[C@H](CSC(=O)c1ccccc1)C(=O)N1C[C@@H](Sc2ccccc2)C[C@H]1C(=O)O` as the compound, how does the Potency read?
The Potency was “inactive”.

Which PLD induction does the source give for `CC1(C)N=C(N)N=C(N)N1c1ccc(Cl)cc1` here?
Its PLD induction is -3.82% [at 7.66 µM] (inactive).

For `N[C@@H](C(=O)N[C@@H]1C(=O)N2C(C(=O)O)=C(Cl)CC[C@H]12)c1ccccc1`, which Potency is on record?
Its Potency is “inactive”.

For `O=P(O)(O)OC(Cn1cncn1)(Cn1cncn1)c1ccc(F)cc1F`, which Potency is on record?
Its Potency is “inactive”.

With `CCCCCCCCCCCCCCCCCC(=O)OCCO` as the compound, how does the Potency read?
Its Potency is “inactive”.

With `Cc1nnc(C(C)C)n1C1C[C@H]2CC[C@@H](C1)N2CC[C@H](NC(=O)C1CCC(F)(F)CC1)c1ccccc1` (stereo partly specified) as the compound, how does the PLD induction read?
Its PLD induction is -2.27% [at 7.66 µM] (inactive).

With `CCC(=O)OCC(=O)[C@@]1(OC(=O)CC)[C@@H](C)C[C@H]2[C@@H]3CCC4=CC(=O)C=C[C@]4(C)[C@@]3(Cl)[C@@H](O)C[C@@]21C` as the compound, how does the Potency read?
The Potency was “inactive”.

With `O=c1[nH]cnc2[nH]cc(CN3CCCCC3)c12` as the compound, how does the PLD induction read?
The PLD induction was 1.92% [at 1.53 µM] (inactive).

With `CC(C)(C)NC(=O)[C@H]1CC[C@H]2[C@@H]3CC=C4C=C(C(=O)O)CC[C@]4(C)[C@H]3CC[C@]12C` as the compound, how does the Potency read?
Its Potency is “inactive”.

For `C[N+]1(C)CCN(CC(O)(c2ccccc2)C2CCCCC2)CC1` (stereo unspecified), which Potency is on record?
Its Potency is “inactive”.

For `CN[C@@H]1[C@@H](O)[C@@H](O[C@@H]2[C@@H](O)[C@H](OC3OC(CN)=CCC3N)[C@@H](N)C[C@H]2N)OC[C@]1(C)O` (stereo partly specified), which Potency is on record?
Its Potency is “inactive”.

With `O=C(O)c1ccc(OCCn2ccnc2)cc1` as the compound, how does the Potency read?
The Potency was “inactive”.

With `CCCC(=O)N1CCCN(c2nc(N)c3cc(OC)c(OC)cc3n2)CC1` as the compound, how does the Potency read?
The Potency was “inactive”.

With `CO[C@H]1C[C@H](O[C@H]2[C@H](C)O[C@@H](O[C@@H]3/C(C)=C/C[C@@H]4C[C@@H](C[C@]5(C=C[C@H](C)[C@@H](C6CCCCC6)O5)O4)OC(=O)[C@@H]4C=C(C)[C@@H](O)[C@H]5OC/C(=C\C=C\[C@@H]3C)[C@]54O)C[C@@H]2OC)O[C@@H](C)[C@@H]1O` as the compound, how does the Potency read?
Its Potency is “inactive”.

With `OCC(O)COc1ccc(Cl)cc1` (stereo unspecified) as the compound, how does the Potency read?
Its Potency is “inactive”.

Which PLD induction does the source give for `CC(C(=O)O)c1ccc(C2CCCCC2)c2ccccc12` (stereo unspecified) here?
Its PLD induction is 0.703% [at 7.66 µM] (inactive).

With `C/C=C1\NC(=O)[C@H]2CSSCC/C=C/[C@H](CC(=O)N[C@H](C(C)C)C(=O)N2)OC(=O)C(C(C)C)NC1=O` (stereo partly specified) as the compound, how does the Potency read?
Its Potency is “inactive”.

Which Potency does the source give for `Cn1cc(NC(=O)c2cc(NC(=O)c3cc(NC=O)cn3C)cn2C)cc1C(=O)NCCC(=N)N` here?
Its Potency is “inactive”.

With `CO[C@H]1C[C@H](O[C@H]2[C@H](C)[C@@H](O[C@@H]3O[C@H](C)C[C@H](N(C)C)[C@H]3OC(C)=O)[C@@H](C)C[C@]3(CO3)C(=O)[C@H](C)[C@@H](OC(C)=O)[C@@H](C)[C@@H](C)OC(=O)[C@@H]2C)O[C@@H](C)[C@@H]1OC(C)=O` as the compound, how does the Potency read?
The Potency was “inactive”.

For `CO[C@H]1[C@@H](O)[C@H](N)[C@@H](O[C@H]2O[C@H]([C@H](C)N)CC[C@H]2N)[C@H](O)[C@@H]1N(C)C(=O)CN`, which Potency is on record?
The Potency was “inactive”.

With `CCCC(CCC)C(N)=O` as the compound, how does the PLD induction read?
Its PLD induction is 0.287% [at 7.66 µM] (inactive).

With `O=C(Cn1c(=O)sc2ccc(Cl)cc21)N1CCN(CCO)CC1` as the compound, how does the PLD induction read?
The PLD induction was 3.19% [at 7.66 µM] (inactive).

Which PLD induction does the source give for `CCCCCCCCCCCCCCCC(=O)OC[C@@H](COP(=O)([O-])OCC[N+](C)(C)C)OC(=O)CCCCCCCCCCCCCCC` here?
Its PLD induction is -0.903% [at 1.53 µM] (inactive).

With `CC[C@H](C)CCCCC(=O)N[C@@H](CCN)C(=O)N[C@H](C(=O)N[C@@H](CCN)C(=O)N[C@H]1CCNC(=O)[C@H]([C@@H](C)O)NC(=O)[C@H](CCN)NC(=O)[C@H](CCN)NC(=O)[C@H](CC(C)C)NC(=O)[C@@H](CC(C)C)NC(=O)[C@H](CCN)NC1=O)[C@@H](C)O` (X2-[Dab]T[Dab][Dab][Dab][dL]L[Dab][Dab]T; lactam 4-C) as the compound, how does the Potency read?
Its Potency is “inactive”.

Which PLD induction does the source give for `N[C@H](CCC(=O)O)C(=O)O` here?
Its PLD induction is 0.563% [at 7.66 µM] (inactive).
